# Screening results from PubChem.
# VP16 counter = VP16 counterscreen qHTS for inhibitors of ROR gamma transcriptional activity | Drosophila S2 Gal4-VP16 UAS-luciferase, luminescence, 20 h | Potency, µM (highest dose often 53.6 µM), for inactives: at the top dose activity, negative = inhibition, most hits filed as inhibitors | hit rate 3.5% among 310,000 | AID 2546, 2010;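 note: Gal4-VP16 expression switched on by copper sulfate through the metallothionein promoter; potency is the fitted concentration of half-maximal effect; nearly all actives have a fitted effect of over 50% in size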
# RORg inh = qHTS for inhibitors of ROR gamma transcriptional activity; Nuclear receptor ROR-gamma (Mus musculus), P51450; Drosophila S2 Gal4-RORgamma UAS-luciferase reporter, 20 h; Potency, µM (series often up to 53.6 µM), for the others: top-dose activity change, negative = inhibition, most hits filed as inhibitors; hit rate 5.4% among 310,000; AID 2551, 2010; note: potency is the fitted concentration of half-maximal effect; nearly all actives have a fitted effect of over 60% in size
#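 A Gal4/UAS one-hybrid system in insect cells: metallothionein-promoter Gal4–ROR gamma fusion plus Photinus luciferase reporter. Copper sulfate 700 uM final, 20 hr ambient incubation, luminescent detection after 10 min with reagent.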
# GALK inh = qHTS Assay for Inhibitors of Human Galactokinase (GALK); P51570; hit rate 0.007% among 270,000; Potency, µM (titrated, usually from 57.5 µM), inactives show top-dose activity change, negative = inhibition, actives largely listed as inhibitors; Purified GALK, Kinase-Glo residual ATP luminescence; note: potency is the fitted concentration of half-maximal effect
# Target sequence (P51570 whole entry, looked up): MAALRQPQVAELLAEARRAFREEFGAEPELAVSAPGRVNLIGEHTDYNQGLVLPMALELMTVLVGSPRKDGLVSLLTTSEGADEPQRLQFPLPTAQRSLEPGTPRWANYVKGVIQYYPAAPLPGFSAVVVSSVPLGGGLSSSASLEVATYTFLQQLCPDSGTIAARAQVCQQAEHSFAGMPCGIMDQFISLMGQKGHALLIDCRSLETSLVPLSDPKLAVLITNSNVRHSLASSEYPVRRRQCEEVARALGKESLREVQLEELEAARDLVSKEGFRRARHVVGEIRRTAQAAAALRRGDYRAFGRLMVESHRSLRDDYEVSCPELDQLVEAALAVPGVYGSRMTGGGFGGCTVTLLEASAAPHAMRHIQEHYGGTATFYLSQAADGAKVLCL
#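 Galactose (100 uM) and ATP (35 uM) were turned over by 5 nM GALK for 1 h at RT. Kinase-Glo Plus then converted the remaining ATP into a luminescent signal.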
# TrxR1 substrate = qHTS Assay for Substrates of Mammalian Selenoprotein Thioredoxin Reductase 1 (TrxR1): qHTS; Thioredoxin reductase 1, cytoplasmic (Rattus norvegicus), O89049; Potency, µM (doses to about 114 µM), without a hit: top-dose activity change, negative = substrate turnover; purified TrxR1 substrate turnover, NADPH consumption readout; hit rate 0.01% among 390,000; note: potency is the fitted concentration of half-maximal effect; nearly all actives have a fitted effect of over 50% in size
#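 Rat TrxR1, dispensed at 90 nM, was prereduced with 400 uM NADPH (final) for 5 min at ~22 deg C, then incubated with compound 15 min before 400 uM selenite. A first-read NADPH fluorescence drop versus no-compound background flagged substrates.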
# Coupling enz = qHTS Assay for Inhibitors of Fructose-1,6-bisphosphate Aldolase from Giardia Lamblia: Coupling assay counterscreen | coupling enzyme system counterscreen, AmpLite Red fluorescence | activity change, negative = inhibition, % at 58.2 µM, hits read low | hit rate 0.67% among 290,000 | AID 2472, 2010; in the data active = activity change below about -30%
#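 Fluorescence at 525 nm excitation and 598 nm emission measured inhibition of the coupled detection system without aldolase. Compounds (at 57.5 uM final) were preincubated 10 min at room temperature with coupling enzyme reagent before a 20 min substrate/AmpLite Red step.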
# rTrxR1 inhibitor = qHTS Assay for Inhibitors of Mammalian Selenoprotein Thioredoxin Reductase 1 (TrxR1): qHTS. Thioredoxin reductase 1, cytoplasmic (Rattus norvegicus), O89049. recombinant rTrxR1, NADPH fluorescence consumption, selenite substrate. Potency, µM (highest dose often 114 µM), inactives show at the highest dose activity change, negative = inhibition, actives largely listed as inhibitors. hit rate 1% among 390,000; note: potency is the fitted concentration of half-maximal effect; nearly all actives have a fitted effect of over 65% in size
#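 Rat TrxR1 (90 nM in the dispensed reagent) was pre-reduced with 400 uM NADPH for 5 min at room temperature, then incubated with compound for 15 min. After 400 uM selenite was added, NADPH fluorescence (Ex 340/Em 450 nm) was followed for 8 min.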
# * marks the source's active call; other numbers are inactive results; u = inconclusive; x = no result given; ! = a repeat was not active; [ ] = dose if it differs, or a comment. Most compounds without a hit are left out; they make up all but 5.9% or so of the library. Unless noted, calls come from the whole dose curve; as a rule, active = well fitted curve in the direction sought with a large enough effect; inconclusive = small, poorly fitted or top-dose-only effect, or another doubt; inactive = no such curve, though single readings can be large; an effect the other way counts as inactive or inconclusive. % is set by controls: 0 for no effect and ±100 for the full control effect.
SMILES,VP16 counter,RORg inh,GALK inh,TrxR1 substrate,Coupling enz,rTrxR1 inhibitor
Cc1ccc(NC(=O)c2ccc(Cl)c(S(=O)(=O)NCC3CCCO3)c2)c(O)c1 (stereo not drawn),-1%,33%,7%,-4%,x,-4%
Cc1cccc(NC(=O)CCC2CCN(Cc3nccs3)CC2)c1,4%,1%,-1%,0%,x,19%
N#Cc1ccc(-c2ccco2)nc1SCc1ccccc1,11%,42%,0%,24%,0,u
CCOC(=O)/C=C/C(=O)Nc1nccs1,u,u,0%,-3%,3,50µM*
COc1ccc(C(C)=O)cc1COc1cccc2c1OC(C)(C)C2,-3%,29%,-5%,9%,x,32µM*
CCOc1ccccc1NC(=S)NCC1CCCO1 (stereo not drawn),u,11µM*,0%,-9%,-1,-20%
Oc1ccc(Cc2ccccc2)c2cccnc12,x,x,x,5%,x,22%
COc1ccc(S(=O)(=O)N2c3ccccc3OCC2C(C)(C)C)cc1 (stereo not drawn),16µM*,-10%,0%,-2%,-2,10%
Clc1ccccc1/C=C/c1nc(-c2cccnc2)no1,0%,2µM*,-2%,0%,3,18%
CC(=O)N1CCN(C(=O)CC2OC(=O)c3ccccc32)CC1 (stereo not drawn),u,-31%,-3%,0%[57.1 µM],-9,2.5µM*
CCOC(=O)N1CCN(S(=O)(=O)c2ccc(C(=O)Nc3nnc(CSC)o3)cc2)CC1,u,13µM*,0%,-16%[57.1 µM],4,17%[57.1 µM]
N.N.O=C(O)C1(C(=O)O)CCC1.[Pt+2],x,x,x,14%[57.1 µM],x,0.95µM*
O=[N+]([O-])c1ccc(N2CCN(C(=S)Nc3ccccc3)CC2)cc1,-3%,-4%,-1%,1%[57.1 µM],2,19%[57.1 µM]
COCCNC(=O)CS(=O)Cc1nc(-c2ccccc2C)oc1C (stereo not drawn),-3%,17%,2%,7%,3,16µM*
Cc1cccc(-c2noc(CCC(=O)NCc3ccco3)n2)c1,-4%,19%,1%,-6%[57.1 µM],8,9%
Cn1c(=O)c2[nH]c(CSCc3ccccc3)nc2n(C)c1=O,x,x,x,-5%,x,0%
Cn1c(C2CCCCC2)nc2ccccc21,u,11µM*,3%,0%[57.1 µM],-1,-6%[57.1 µM]
CC(=O)Nc1nnc(C2=COCCO2)o1,0%,2%,1%,7%[57.1 µM],5,35%[57.1 µM]
COc1ccccc1NC(=O)Cc1csc(NC(=S)Nc2ccccc2)n1,3.2µM*,1.1µM*,1%,-1%,1,u
Cc1cc(N)ncc1[N+](=O)[O-],x,x,x,7%[57.1 µM],x,19%[57.1 µM]
COc1cc(CNn2cn[nH]c2=S)cc(Cl)c1OCc1ccccc1,u,3.5µM*,-1%,13%,1,6%
CCOC(=O)CSc1nnc(-c2ccc(OC)cc2)o1,x,x,x,0%,x,-9%
NS(=O)(=O)c1cccc2c1c([N+](=O)[O-])cc1[nH]c(=O)c(=O)[nH]c12,-11%,-8%,x,x,-35*!,x
COc1cccc(C2CC(=O)Nc3cc4c(cc32)OCCO4)c1OC (stereo not drawn),x,x,x,-6%,x,10%
O=C(CSc1ccc(-c2ccco2)nn1)N1CCCCC1,-8%,9%,1%,7%[57.1 µM],-47*,-66%
Fc1ccc(/C=N/NC(=S)Nc2ccc(Cl)cc2Cl)cc1,u,u,2%,6%,0,13%
COc1cc2c(cc1OC)-c1c(oc3cc(O)cc(O)c3c1=O)CO2,20µM*,u,x,x,-8,x
